TbPYK inhibitor: T. brucei pyruvate kinase inhibition; TbPYK enzyme, Kinase-Glo Plus ATP luminescence, 45 min; AID 624173; Q57TT1; Potency, µM (highest dose often 76.8 µM), for the others: at the highest dose activity, negative = inhibition, actives largely listed as inhibitors; hit rate 0.12% among 410,000; also: potency is read from the fitted curve at half-maximal effect; % is scaled to controls: 0 for no effect and ±100 for the full control effect; nearly all actives have a fitted effect of over 50% in size
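Assay buffer: 50 mM TEA pH 7.2, 100 mM KCl, 10 mM MgCl2, 0.05% BSA, 0.01% Tween-20. Pyruvate kinase from T. brucei plus substrate met compound, then ADP (130 uM final). Luminescence was read post 45 min RT.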
CHX counter: counter-screen hit for Shiga toxin inhibitors, cycloheximide | cell reporter, cycloheximide protein synthesis inhibition counterscreen | hit rate 12% among 300,000 | max response, %; in the data active = max response mostly above about 13%, no sharp cut-off; inactive = mostly below about 14%; also: read at 38.3 µM for the half of the compounds with a filed dose; 0% is about no effect
LmPK inh: blocks Leishmania mexicana pyruvate kinase activity | hit rate 0.37% among 290,000 | Potency, µM (top dose mostly 57.5 µM), for the others: at the highest dose activity change, negative = inhibition, most hits filed as inhibitors | purified LmPK, Kinase-Glo ATP luminescence, 1 h; also: potency is read from the fitted curve at half-maximal effect; % is scaled to controls: 0 for no effect and ±100 for the full control effect
Target sequence (Q27686 whole entry, looked up): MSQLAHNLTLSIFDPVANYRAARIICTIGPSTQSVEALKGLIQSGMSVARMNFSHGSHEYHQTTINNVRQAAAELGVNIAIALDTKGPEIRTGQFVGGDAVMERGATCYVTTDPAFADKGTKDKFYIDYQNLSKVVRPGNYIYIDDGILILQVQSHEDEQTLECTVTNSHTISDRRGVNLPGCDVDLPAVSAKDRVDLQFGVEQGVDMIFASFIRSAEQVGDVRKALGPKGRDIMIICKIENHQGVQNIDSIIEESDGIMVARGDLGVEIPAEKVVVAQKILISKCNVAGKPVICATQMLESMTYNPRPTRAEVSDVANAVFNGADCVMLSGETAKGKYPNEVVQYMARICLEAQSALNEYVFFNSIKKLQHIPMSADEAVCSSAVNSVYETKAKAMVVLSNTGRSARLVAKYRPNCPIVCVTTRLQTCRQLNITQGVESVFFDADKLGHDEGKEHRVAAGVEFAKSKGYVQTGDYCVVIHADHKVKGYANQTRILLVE
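Pyruvate kinase activity monitored as ATP production (luciferase luminescence). Conditions: 0.1 nM enzyme, 0.5 mM PEP, 0.1 mM ADP, 1 h, RT; normalized against uninhibited and no-enzyme wells.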
FBPA Giardia inh: blocks Giardia fructose-bisphosphate aldolase activity; hit rate 0.71% among 290,000; purified Giardia FBPA; A8B2U2; Potency, µM (series often up to 59.6 µM), for the others: top-dose activity, negative = inhibition, usual class: inhibitors; also: potency is read from the fitted curve at half-maximal effect; % is scaled to controls: 0 for no effect and ±100 for the full control effect; nearly all actives have a fitted effect of over 55% in size
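Giardia FBPA (40 nM reagent) was preincubated 10 min at RT with compound (up to 57.5 uM final), then substrate plus GAPDH/TPI/NAD/arsenate coupling system with diaphorase/resazurin was added; resorufin fluorescence (525/598 nm) was read after 20 min.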
Shiga toxin inh: inhibitors of Shiga toxin in Vero cells. inhibition, % at 38.7 µM. Vero cells, Shiga toxin protein synthesis inhibition reporter. AID 2315. hit rate 9.2% among 290,000; in the data active = inhibition mostly above about 28%, no sharp cut-off; inactive = mostly below about 43%; also: 0% is about no effect
RE007 growth inh: less growth of the S. pombe RE007 Vpr strain; Potency, µM (series often up to 92.2 µM), without a hit: top-dose activity change, negative = less growth, actives largely listed as inhibitors; AID 651644; hit rate 0.21% among 360,000; S. pombe RE007 Vpr strain, BacTiter-Glo ATP luminescence, 24 h; active = well fitted falling curve with a large enough effect; inconclusive = small, poorly fitted or top-dose-only effect; inactive = no such curve, though single readings can be large or run the other way; also: potency is read from the fitted curve at half-maximal effect; % is scaled to controls: 0 for no effect and ±100 for the full control effect; nearly all actives have a fitted effect of over 50% in size
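Fission yeast strain RE007, carrying one chromosomally integrated HIV-1 vpr copy, was seeded at OD 0.01 in PMG+AL medium with 23 nL pinned compound. After 24 h at 30 °C and 99% humidity, viability was read by BacTiter-Glo luminescence.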
Active calls of the source: *; [ ] = another dose, or the depositor's remark. Only a selection was taken, and hits are over-represented in it overall. Unless noted, calls follow the shape of the dose curve; as a rule, active = well fitted curve in the direction sought with a large enough effect; inconclusive = small, poorly fitted or top-dose-only effect, or another doubt; inactive = no such curve, though single readings can be large; an effect the other way counts as inactive or inconclusive.

How did COc1ccc(C(=O)N/C(=C\c2ccco2)C(=O)OCc2ccco2)cc1 do in these assays?
TbPYK inhibitor: -6.9%; CHX counter: 33.9*; LmPK inh: -2.9%; FBPA Giardia inh: -0.4%; Shiga toxin inh: 93.2*; RE007 growth inh: 1.0%

How did Cc1cccn2c(=O)c(C(=O)NCc3cccc(F)c3)cnc12 do in these assays?
TbPYK inhibitor: 1.7%

What do the screens show for `Cc1c(C(=O)OC2CCC(C)CC2)[nH]c2c1C(=O)CC(c1ccc(F)cc1)C2` (centres undefined)?
TbPYK inhibitor: -1.4%

How did CCCOc1ccc(C(=O)CCNc2cccc(Cl)c2)cc1 do in these assays?
TbPYK inhibitor: 0.5%; CHX counter: 25.2*; LmPK inh: 0.3%; FBPA Giardia inh: -0.2%; Shiga toxin inh: 129.7*; RE007 growth inh: -3.7%

What do the screens show for `O=C(NCCc1ccccc1)c1c(F)cccc1F`?
TbPYK inhibitor: -8.9%; CHX counter: 39.1*; LmPK inh: 0.8%; FBPA Giardia inh: 3.2%; Shiga toxin inh: 99.1*; RE007 growth inh: 2.5%

What do the screens show for `CCOC(=O)c1ccc(NC(=O)Cn2c(=O)cc(C)c3c(C)nn(-c4ccc(CC)cc4)c32)cc1`?
TbPYK inhibitor: -3.2%

What do the screens show for `O=C(C1CC(c2ccc(F)cc2)=NO1)N1CCc2ccccc2C1` (centres undefined)?
TbPYK inhibitor: -0.5%; CHX counter: 21.2; LmPK inh: 2.1%; FBPA Giardia inh: 3.3%; Shiga toxin inh: 32.9; RE007 growth inh: -4.1%

Results for CC1CCc2c(sc(NC(=O)Cc3ccccc3)c2C(=O)Nc2ccc(Cl)cc2)C1 (centres undefined) ?
TbPYK inhibitor: 1.2%; CHX counter: -8.8; Shiga toxin inh: -9.9

How did Cc1ccc(C(=O)Nc2cc([N+](=O)[O-])ccc2F)s1 do in these assays?
TbPYK inhibitor: 2.0%; CHX counter: 9.6; LmPK inh: 3.9%; FBPA Giardia inh: -1.3%; Shiga toxin inh: active; RE007 growth inh: 24.6%

What do the screens show for `CC(=O)c1c(C)oc2c1cc(O)c1ccccc12`?
TbPYK inhibitor: 5.0%; CHX counter: 19.8*; LmPK inh: 0.4%; FBPA Giardia inh: -19.6%; Shiga toxin inh: 31.2; RE007 growth inh: -2.0%

Results for Cc1c(C(=O)N2CCCCC2)sc(NC(=O)C2CC2)c1C#N ?
TbPYK inhibitor: 9.0%; CHX counter: 3.2; LmPK inh: -1.6%; FBPA Giardia inh: -8.6%; Shiga toxin inh: 2.1; RE007 growth inh: -2.0%

What do the screens show for `Cc1cc(NC(=O)COc2cccc3cccnc23)no1`?
CHX counter: 33.0*; LmPK inh: -1.9%; FBPA Giardia inh: inconclusive; Shiga toxin inh: active

How did CC1CN(CCCCOc2ccc3ccccc3c2)CC(C)O1 (centres undefined) do in these assays?
TbPYK inhibitor: -10.5%; CHX counter: 22.1*; LmPK inh: -3.5%; FBPA Giardia inh: -2.8%; Shiga toxin inh: 21.3; RE007 growth inh: 3.0%

How did COc1cccc(C2=NOC(C(=O)NC(C)C)C2)c1 (centres undefined) do in these assays?
TbPYK inhibitor: 3.0%; CHX counter: -3.1; LmPK inh: -2.8%; FBPA Giardia inh: 8.0%; Shiga toxin inh: 25.1; RE007 growth inh: 2.1%

How did COc1ccc(C(=O)C[n+]2cccc(Br)c2)cc1 do in these assays?
TbPYK inhibitor: -4.9%; CHX counter: 9.7*; LmPK inh: -0.5%; FBPA Giardia inh: -2.9%; Shiga toxin inh: 33.5; RE007 growth inh: -16.3%

How did CCOc1cc(NC(=O)C(C)C)c(OCC)cc1NC(=O)Nc1ccccc1 do in these assays?
TbPYK inhibitor: -7.4%; CHX counter: -1.0; LmPK inh: -2.7%; FBPA Giardia inh: 6.7%; RE007 growth inh: 3.9%

How did Cc1ccc(C)c(OCc2nnc(N)s2)c1 do in these assays?
TbPYK inhibitor: -6.1%; CHX counter: 2.0; LmPK inh: -2.1%; FBPA Giardia inh: 6.8%; Shiga toxin inh: -7.2; RE007 growth inh: 21.6%

What do the screens show for `CCSc1nnc(NC(=O)[C@H](C)NC(=O)c2ccccc2Cl)s1`?
TbPYK inhibitor: 1.9%; CHX counter: -0.8; LmPK inh: 2.1%; FBPA Giardia inh: -4.3%; Shiga toxin inh: -6.0; RE007 growth inh: -6.2%

How did CC1Cc2cc(S(=O)(=O)NCc3ccc(N(C)C)cc3)ccc2N1C(=O)C1CCC1 (centres undefined) do in these assays?
TbPYK inhibitor: -0.5%

Results for CCOC(=O)c1sc(NC(=O)C(C)(C)C)cc1C ?
TbPYK inhibitor: 2.7%; CHX counter: 27.6*; LmPK inh: 0.7%; FBPA Giardia inh: -3.0%; Shiga toxin inh: active; RE007 growth inh: 12.0%

What do the screens show for `CSc1ccc(CCNC(=O)Cn2ncn3c(cc4ccccc43)c2=O)cc1`?
TbPYK inhibitor: -1.7%

What do the screens show for `Cc1cc(NC(=O)Nc2cc(Cl)sc2Cl)no1`?
TbPYK inhibitor: -2.9%; CHX counter: 9.3; LmPK inh: -1.3%; FBPA Giardia inh: 11.9%; Shiga toxin inh: 11.5; RE007 growth inh: -2.9%

What do the screens show for `On1onc2c3cc(-c4ccccc4)nc3ccc21`?
TbPYK inhibitor: -2.2%; CHX counter: 69.3*; LmPK inh: -4.4%; FBPA Giardia inh: -26.6%; Shiga toxin inh: 127.7*; RE007 growth inh: -7.9%

What do the screens show for `Cc1ccc(-c2nnc(Nc3ccc(Cl)cc3)c3ccccc23)cc1S(=O)(=O)N1CCOCC1`?
TbPYK inhibitor: -1.5%

What do the screens show for `O=C(/C(=C(\[O-])c1ccccc1)[n+]1ccc2ccccc2c1)c1ccc([N+](=O)[O-])cc1`?
TbPYK inhibitor: 1.2%; CHX counter: 9.7; LmPK inh: 2.8%; FBPA Giardia inh: -2.3%; Shiga toxin inh: 8.5; RE007 growth inh: -7.3%

What do the screens show for `O=C(/C=C\C=C/c1ccc2c(c1)OCO2)N1CCCCC1`?
FBPA Giardia inh: 1.1%[21.7 µM]

How did COc1cc(/C=N/N2CCN(c3ccccc3OC)CC2)ccc1O do in these assays?
TbPYK inhibitor: -12.4%; CHX counter: 25.6*; LmPK inh: -3.5%; FBPA Giardia inh: -6.0%; Shiga toxin inh: active; RE007 growth inh: -10.0%

How did O=c1cc(-c2ccc(Cl)cc2)[nH]c2ccccc12 do in these assays?
TbPYK inhibitor: 1.5%; CHX counter: 1.5; LmPK inh: 5.3%; FBPA Giardia inh: 0.9%; Shiga toxin inh: 21.4; RE007 growth inh: -14.6%

What do the screens show for `Cc1c(/C(O)=C2\C(=O)C(=O)N(CCN(C)C)C2c2cccnc2)cnn1-c1ccccc1` (centres undefined)?
TbPYK inhibitor: 7.1%; CHX counter: 15.2*; LmPK inh: 2.7%; FBPA Giardia inh: 8.7%; Shiga toxin inh: 12.8; RE007 growth inh: 5.5%

How did O=C(C1CC(c2ccc(F)cc2)=NO1)N1CCCCC1 (centres undefined) do in these assays?
TbPYK inhibitor: 4.4%; CHX counter: 25.9*; LmPK inh: -6.8%; FBPA Giardia inh: -4.8%; Shiga toxin inh: 60.6*; RE007 growth inh: -15.8%

What do the screens show for `CCOC(=O)c1sc(N(Cc2ccccc2)C(=O)COC(=O)c2ccccc2O)nc1C`?
TbPYK inhibitor: 1.7%; CHX counter: 18.7*; LmPK inh: -3.3%; FBPA Giardia inh: -0.4%; Shiga toxin inh: 32.4*; RE007 growth inh: -13.7%

Results for O=C(O)C1CCCCC1C(=O)Nc1nc(-c2ccc(Cl)s2)cs1 (centres undefined) ?
TbPYK inhibitor: -5.3%; CHX counter: -0.9; LmPK inh: 2.8%; FBPA Giardia inh: 5.7%; Shiga toxin inh: 2.0; RE007 growth inh: 2.5%
